Screening data: PubChem BioAssay, SRMLSC
A selection: hits, their analogues and other compounds. The true share with any hit is near 6.3%.
PMK inhibit – S. pneumoniae PMK inhibitors, primary screen, biochemical, mevalonate pathway, pilot trial included; phosphomevalonate kinase (Streptococcus pneumoniae D39); AID 539, 2006; 0.49% of 65,000 active; inhibition, % at 10 µM; purified PMK, PK/LDH-coupled NADH absorbance 340 nm;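 active = top-ranked compounds by inhibition in the single 10 µM screen, taking a fixed number of the strongest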;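 note: 0% = full reaction with DMSO carrier and 100% = background rate without enzyme reaction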
DPM-DC inhibit – S. pneumoniae DPM-DC inhibitors, primary screen, biochemical, PK/LDH-coupled NADH fluorescence | 0.49% of 65,000 active | purified DPM-DC | diphosphomevalonate decarboxylase (Streptococcus pneumoniae D39) | calls only at 10 µM;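 active = the 320 compounds with the highest percent inhibition in the single-dose primary screen, excluding strongly autofluorescent ones, cut at about 32% in these data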;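 note: kinetic rate of NADH fluorescence loss reporting ADP formed by the decarboxylase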
A340 absorber – compound light absorbance at 340 nm, profiling panel, artefact control, biochemical, MLSMR library, data from PS, PMK, MK assays; fold change at 10 µM; compound absorbance at 340 nm, fold over control; 65,000 tested, under 10 active;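 active = at 10 µM dose, initial 340 nm absorbance at least 2 fold that of control wells; inactive = change under 2 fold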;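 note: initial absorbance extrapolated from kinetic A340 decline of NADH oxidation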
NADH enzymes – inhibitors of PK/LDH coupling enzymes, profiling panel, artefact control, biochemical, MLSMR library | coupled PK/LDH NADH assays, four targets | 0.02% of 65,000 active | IC50, µM (doses to about 10 µM), for inactives: top-dose inhibition;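 active = single-dose screening hits from any of four coupled enzyme assays that gave an IC50 when retested across doses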;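 note: the DPM-DC format reads NADH fluorescence rather than 340 nm absorbance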
Spn MK inh – S. pneumoniae MK inhibitors, primary screen, biochemical, PK/LDH-coupled NADH absorbance | 0.48% of 65,000 active | inhibition, % at 10 µM | AID 555, 2006 | mevalonate kinase [Streptococcus pneumoniae D39] | purified MK, PK/LDH-coupled NADH absorbance 340 nm;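 active = ranked among the strongest by inhibition in the single 10 µM screen, a fixed top-ranked set picked for dose follow-up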
Autofluor 339 – intrinsic fluorescence of library compounds, ex339/em460 – biochemical, MLSMR library, data from DPM-DC assay, artefact control, profiling panel; AID 709, 2007; 5.5% of 65,000 active; fluorescence fold increase at 10 µM; compound autofluorescence, ex339/em460 nm, NADH buffer; hits give high values; 1 = no-compound wells, NADH background;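 active = at 10 µM, mean starting fluorescence two-fold or more over control wells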;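 note: signal is the first read of a kinetic run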
Starred values were filed as active, the others as inactive.

Results for CC(=O)Nc1nnc(-c2ccc3c(c2)CCCC3)o1 ?
PMK inhibit: 10; DPM-DC inhibit: inactive; A340 absorber: 1; NADH enzymes: 11%; Spn MK inh: 5; Autofluor 339: 0.81

How did CC(C)(C)Sc1nc(O)cc(=O)[nH]1 do in these assays?
PMK inhibit: 0; DPM-DC inhibit: inactive; A340 absorber: 1.1; NADH enzymes: 2%; Spn MK inh: 5; Autofluor 339: 1.1

How did COc1ccc(CCNc2oc(Cc3ccccc3)nc2C#N)cc1OC do in these assays?
PMK inhibit: 11; DPM-DC inhibit: inactive; A340 absorber: 1; NADH enzymes: 7%; Spn MK inh: 9; Autofluor 339: 1.1

How did O=C(CSc1ncn[nH]1)Nc1ccc(Cl)c(Cl)c1 do in these assays?
PMK inhibit: 9; DPM-DC inhibit: inactive; A340 absorber: 1; NADH enzymes: 7%; Spn MK inh: 12; Autofluor 339: 1.1

How did CNc1nc2sc3c(c2c(=O)n1C)CC(C)(C)SC3 do in these assays?
PMK inhibit: 2; DPM-DC inhibit: inactive; A340 absorber: 1; NADH enzymes: 5%; Spn MK inh: 6; Autofluor 339: 2.2*

How did COCc1cc(=O)n2[nH]c(-c3ccccc3)cc2n1 do in these assays?
PMK inhibit: 2; A340 absorber: 1.1; NADH enzymes: 3%; Spn MK inh: 3; Autofluor 339: 2.1*

How did N=c1oc2ccc3ccccc3c2cc1-c1nnc2n1CCCCC2 do in these assays?
PMK inhibit: 13; A340 absorber: 1.1; NADH enzymes: 9%; Spn MK inh: 4; Autofluor 339: 2.1*

Results for COC(=O)C1=CN(CC2CCCO2)C=C(C(=O)OC)C1c1ccsc1 (stereo not drawn) ?
PMK inhibit: 12; A340 absorber: 1.1; NADH enzymes: 9%; Spn MK inh: 6; Autofluor 339: 2.1*

How did Cn1c(C(=O)Nc2ccc3c(c2)OCO3)cc2c(=O)n(C)c3ccccc3c21 do in these assays?
PMK inhibit: 7; A340 absorber: 1; NADH enzymes: 4%; Spn MK inh: 10; Autofluor 339: 2.3*

How did CCOc1cc2[nH]c(=O)n(CCC(=O)N3CCN(c4ccccc4OC)CC3)c(=O)c2cc1OCC do in these assays?
PMK inhibit: 8; DPM-DC inhibit: inactive; A340 absorber: 1.1; NADH enzymes: 5%; Spn MK inh: 7; Autofluor 339: 1.3

How did COc1cccc(C2C(C(=O)c3sc(C)nc3C)=C(O)C(=O)N2CCN(C)C)c1OC (stereo not drawn) do in these assays?
PMK inhibit: 15; DPM-DC inhibit: inactive; A340 absorber: 1.1; NADH enzymes: 8%; Spn MK inh: 10; Autofluor 339: 1.1

Results for Cc1cccn2c(=O)c3cc(C(=O)NCC4CCCO4)c(=N)n(Cc4cccnc4)c3nc12 (stereo not drawn) ?
PMK inhibit: 6; A340 absorber: 1; NADH enzymes: 8%; Spn MK inh: 9; Autofluor 339: 3.7*

What do the screens show for `Cc1[nH]c2ccc(CNS(=O)(=O)c3ccc(S(=O)(=O)N4CCOCC4)cc3)cc2c1C`?
PMK inhibit: 0; DPM-DC inhibit: inactive; A340 absorber: 1; NADH enzymes: 2%; Spn MK inh: 5; Autofluor 339: 1.1

How did CN(C)c1ccc(-c2nnn(CC(=O)Nc3ccccc3N3CCOCC3)n2)cc1 do in these assays?
PMK inhibit: 7; DPM-DC inhibit: inactive; A340 absorber: 1; NADH enzymes: 4%; Spn MK inh: 3; Autofluor 339: 1.3

Results for Cc1onc(-c2ccccc2Cl)c1C(=O)Nc1cccc(-c2nc3ncccn3c2C)c1 ?
PMK inhibit: 12; A340 absorber: 1; NADH enzymes: 6%; Spn MK inh: 0; Autofluor 339: 5.2*

What do the screens show for `Cc1cc(NCCN2CCOCC2)n2c(nc3ccccc32)c1C#N`?
PMK inhibit: 7; A340 absorber: 1.1; NADH enzymes: 11%; Spn MK inh: 15; Autofluor 339: 3.7*
